Source: PubChem BioAssay (EPA / NIEHS)
Several values for one entry are separate records, joined by “and”; a condition that tells them apart may be missing. Equal values may be shown once. Records with an inconclusive call do not appear. The source holds several records for some structures; these can differ, active in one and inactive in another. Activity calls are given as the source filed them. How the source made its calls, unless noted: active means hit-call score of the fitted dose curve at least 0.9, where 1 is the maximum; inconclusive means response in the unintended direction; inactive means score below 0.9.

What was measured:
[1] = molecular target: Estrogen receptor beta (Homo sapiens) (UniProt Q92731); experiment: OT_ER_ERbERb_1440: Odyssey Thera (OT) 24-hour HEK293T Protein-Complementation Assay for Estrogen Receptor-beta/-beta Homodimer (AID 2283380);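 further: scored as signal increase over DMSO baseline for both agonists and antagonists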
Sequence of Estrogen receptor beta (Homo sapiens) (Q92731 whole entry, looked up, the tested form may be a part): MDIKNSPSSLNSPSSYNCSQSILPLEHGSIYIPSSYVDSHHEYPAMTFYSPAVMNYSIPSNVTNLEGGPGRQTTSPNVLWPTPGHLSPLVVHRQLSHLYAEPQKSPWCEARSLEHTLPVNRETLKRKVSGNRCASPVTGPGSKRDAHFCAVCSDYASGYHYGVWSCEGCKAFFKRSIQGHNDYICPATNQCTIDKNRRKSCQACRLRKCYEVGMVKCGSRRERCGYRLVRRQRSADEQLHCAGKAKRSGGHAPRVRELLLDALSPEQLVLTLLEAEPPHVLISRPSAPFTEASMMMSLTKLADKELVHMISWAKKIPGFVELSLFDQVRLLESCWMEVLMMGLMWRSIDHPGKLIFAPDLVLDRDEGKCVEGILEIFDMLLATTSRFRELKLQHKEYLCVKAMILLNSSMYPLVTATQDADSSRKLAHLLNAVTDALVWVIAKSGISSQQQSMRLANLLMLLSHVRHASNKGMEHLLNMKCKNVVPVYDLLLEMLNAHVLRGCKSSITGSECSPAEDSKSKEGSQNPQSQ
Method in brief: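 HEK293T cells stably expressing ER beta LBD (aa 310-547) homodimer fragment-complementation reporter, dosed 24 h. Cells formaldehyde-fixed, Draq5-stained; gain in nuclear (agonist) or nuclear plus cytoplasmic (antagonist) fluorescence versus DMSO read by laser scanning cytometry.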

[2] = molecular target: Bile acid receptor (Homo sapiens) (UniProt Q96RI1); experiment: OT_FXR_FXRSRC1_0480: Odyssey Thera (OT) 8-hour HEK293T Protein-Complementation Assay for Farnesoid X receptor/SRC-1 Co-activator (AID 2283383)
Sequence of Bile acid receptor (Homo sapiens) (Q96RI1 whole entry, looked up, the tested form may be a part): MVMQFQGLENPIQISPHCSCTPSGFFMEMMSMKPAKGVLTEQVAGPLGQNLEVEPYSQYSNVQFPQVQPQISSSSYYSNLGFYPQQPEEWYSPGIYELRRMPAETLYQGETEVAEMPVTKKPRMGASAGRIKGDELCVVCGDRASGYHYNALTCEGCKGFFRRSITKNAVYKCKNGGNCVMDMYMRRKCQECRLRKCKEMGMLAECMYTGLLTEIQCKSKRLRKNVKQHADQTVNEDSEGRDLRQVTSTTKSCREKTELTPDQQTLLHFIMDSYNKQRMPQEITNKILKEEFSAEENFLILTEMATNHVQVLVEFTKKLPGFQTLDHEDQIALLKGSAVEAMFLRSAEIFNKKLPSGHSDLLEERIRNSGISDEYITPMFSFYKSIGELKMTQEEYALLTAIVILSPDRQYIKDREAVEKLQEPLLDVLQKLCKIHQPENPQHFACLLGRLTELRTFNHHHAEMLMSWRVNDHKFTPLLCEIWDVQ
Method in brief: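 Human kidney HEK293T cells carried FXR/SRC-1 fragment-complementation constructs. Compounds were added and incubated 8 h. Reporter reassembly upon receptor–co-activator interaction was then quantified by fluorescence, with curves fitted in the positive direction relative to DMSO.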

[3] = molecular target: Bile acid receptor (Homo sapiens) (UniProt Q96RI1); experiment: OT_FXR_FXRSRC1_1440: Odyssey Thera (OT) 24-hour HEK293T Protein-Complementation Assay for Farnesoid X receptor/SRC-1 Co-activator (AID 2283384)
Method in brief: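 Compounds are applied to human kidney HEK293T cells expressing bait and prey fused to reporter protein fragments; after 24 h, reconstituted reporter fluorescence is measured. Activity is fitted as signal gain over DMSO.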

[4] = molecular target: Retinoic acid receptor RXR-alpha (Homo sapiens) (UniProt P19793); experiment: OT_NURR1_NURR1RXRa_0480: Odyssey Thera (OT) 8-hour HEK293T Protein Complementation Assay for Nurr1/retinoid X receptor (RXR) (AID 2283385)
Sequence of Retinoic acid receptor RXR-alpha (Homo sapiens) (P19793 whole entry, looked up, the tested form may be a part): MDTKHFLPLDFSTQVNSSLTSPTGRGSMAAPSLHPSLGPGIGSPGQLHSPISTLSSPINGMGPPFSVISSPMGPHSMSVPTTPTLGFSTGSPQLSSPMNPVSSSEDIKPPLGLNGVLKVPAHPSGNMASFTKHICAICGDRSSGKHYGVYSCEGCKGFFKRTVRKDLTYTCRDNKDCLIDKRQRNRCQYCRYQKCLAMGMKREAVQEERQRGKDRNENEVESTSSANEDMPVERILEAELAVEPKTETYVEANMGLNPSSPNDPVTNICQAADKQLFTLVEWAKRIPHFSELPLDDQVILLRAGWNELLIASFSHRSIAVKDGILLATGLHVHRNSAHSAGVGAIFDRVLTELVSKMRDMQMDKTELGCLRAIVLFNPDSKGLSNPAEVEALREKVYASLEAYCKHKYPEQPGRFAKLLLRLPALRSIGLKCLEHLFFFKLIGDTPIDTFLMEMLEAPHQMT
Method in brief: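 8 h compound exposure, HEK293T; Nurr1/RXRα fragment complementation; fluorescence intensity; positive fitting direction vs DMSO baseline.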

[5] = molecular target: Retinoic acid receptor RXR-alpha (Homo sapiens) (UniProt P19793); experiment: OT_NURR1_NURR1RXRa_1440: Odyssey Thera (OT) 24-hour HEK293T Protein Complementation Assay for Nurr1/retinoid X receptor (RXR) (AID 2283386)
Method in brief: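 Interaction of Nurr1 with RXRα brings fused reporter fragments together in human HEK293T cells, restoring a functional reporter. Fluorescence intensity is measured 24 h after chemical treatment, and values are analysed in the positive direction against DMSO.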

[6] = molecular target: Peroxisome proliferator-activated receptor gamma (Homo sapiens) (UniProt P37231); experiment: OT_PPARg_PPARgSRC1_0480: Odyssey Thera (OT) 8-hour Protein-Complementation Assay for Peroxisome Proliferator-activated Receptor Gamma / SRC-1 Co-activator (AID 2283387);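 further: nuclear to cytoplasmic split Venus YFP fluorescence ratio reporting PPARg SRC-1 interaction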
Sequence of Peroxisome proliferator-activated receptor gamma (Homo sapiens) (P37231 whole entry, looked up, the tested form may be a part): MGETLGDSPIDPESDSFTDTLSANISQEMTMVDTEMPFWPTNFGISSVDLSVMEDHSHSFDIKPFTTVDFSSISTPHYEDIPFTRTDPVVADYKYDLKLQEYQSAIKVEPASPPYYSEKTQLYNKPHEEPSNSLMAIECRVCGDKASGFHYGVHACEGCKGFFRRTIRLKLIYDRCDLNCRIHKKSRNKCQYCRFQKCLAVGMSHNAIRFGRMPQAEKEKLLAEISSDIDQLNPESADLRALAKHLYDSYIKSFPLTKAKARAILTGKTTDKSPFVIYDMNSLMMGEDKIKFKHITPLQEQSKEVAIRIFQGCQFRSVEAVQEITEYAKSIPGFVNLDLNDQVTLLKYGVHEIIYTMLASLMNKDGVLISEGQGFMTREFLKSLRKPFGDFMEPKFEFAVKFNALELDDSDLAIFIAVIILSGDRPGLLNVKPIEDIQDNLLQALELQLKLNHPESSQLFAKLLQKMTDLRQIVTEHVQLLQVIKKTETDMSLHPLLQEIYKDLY
Method in brief: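 Protein-fragment complementation in HEK293T: Venus YFP halves (residues 1-158, 159-239, mutated to IFP1/IFP2) fused to PPARg/SRC-1. 8 h exposure; N/C ratio at 488 nm; DMSO negative control.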

[7] = molecular target: Peroxisome proliferator-activated receptor gamma (Homo sapiens) (UniProt P37231); experiment: OT_PPARg_PPARgSRC1_1440: Odyssey Thera (OT) 24-hour Protein-Complementation Assay for Peroxisome Proliferator-activated Receptor Gamma/ SRC-1 Co-activator (AID 2283388);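 further: nuclear to cytoplasmic ratio of reconstituted Venus YFP fluorescence in fixed imaged cells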
Method in brief: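 Readout: nuclear-to-cytoplasmic 488 nm fluorescence ratio, ≥350 cells per image, 8 images per well, after 24 h compound exposure of HEK293T expressing PPARg/SRC-1 split-YFP fusions. Activity fitted in positive direction against DMSO.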

[8] = molecular target: Estrogen receptor (Homo sapiens) (UniProt P03372); experiment: OT_ERa_GFPERaERE_0480: Odyssey Thera (OT) 8-hour HeLa Transcription Induction Assay for Estrogen Receptor (AID 2283381; active means hit-call score of the fitted dose curve at least 0.9, where 1 is the maximum; inactive means score below 0.9)
Sequence of Estrogen receptor (Homo sapiens) (P03372 whole entry, looked up): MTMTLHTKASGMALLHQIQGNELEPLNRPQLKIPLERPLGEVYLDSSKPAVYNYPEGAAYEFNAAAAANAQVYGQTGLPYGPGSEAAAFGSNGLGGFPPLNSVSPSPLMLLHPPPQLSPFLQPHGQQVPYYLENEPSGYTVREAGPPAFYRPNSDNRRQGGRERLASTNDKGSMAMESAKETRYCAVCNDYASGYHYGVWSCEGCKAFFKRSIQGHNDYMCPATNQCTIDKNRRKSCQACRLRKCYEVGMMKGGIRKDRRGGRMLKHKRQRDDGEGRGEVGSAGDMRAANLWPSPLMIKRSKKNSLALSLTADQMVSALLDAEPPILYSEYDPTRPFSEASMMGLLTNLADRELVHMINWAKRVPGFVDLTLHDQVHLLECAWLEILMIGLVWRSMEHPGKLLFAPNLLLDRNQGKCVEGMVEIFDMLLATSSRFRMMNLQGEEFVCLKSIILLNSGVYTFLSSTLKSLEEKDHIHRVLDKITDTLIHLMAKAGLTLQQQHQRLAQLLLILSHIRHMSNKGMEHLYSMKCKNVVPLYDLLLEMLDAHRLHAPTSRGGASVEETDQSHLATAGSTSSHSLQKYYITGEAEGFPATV
Method in brief: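 Fluorescent reporter signal, imaged by microscopy and scored with image-analysis algorithms, was taken 8 h after chemical dosing of HeLa cells; activity was fitted upward relative to DMSO.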

[9] = molecular target: Estrogen receptor (Homo sapiens) (UniProt P03372); experiment: OT_ERa_GFPERaERE_0120: Odyssey Thera (OT) 2-hour HeLa Transcription Induction Assay for Estrogen Receptor (AID 2283382)
Method in brief: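 HeLa, 384-well, 2 h chemical exposure; GFP reporter induction (ERE), fluorescence microscopy; high content image analysis; positive fitting direction vs DMSO.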

[10] = CEETOX_H295R_11DCORT: CeeTox H295R High-throughput Steroidogenesis Assay for 11-Deoxycortisol (11DCORT) (AID 2283432; active means hit-call score of the fitted dose curve at least 0.9, where 1 is the maximum; inactive means score below 0.9;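 on AC50: 11-deoxycortisol secreted into the medium measured by LC-MS/MS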); conditions: actives raise or lower the signal
Method in brief: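 Adrenal carcinoma line H295R, run per OECD 456 with minor changes, was forskolin-stimulated (10 uM, 48 h) before a 48 h chemical exposure at 0.1% DMSO. Secreted 11-deoxycortisol was quantified by HPLC-MS/MS.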

[11] = CEETOX_H295R_OHPREG: CeeTox H295R High-throughput Steroidogenesis Assay for OH-Pregnenolone (OHPREG) (AID 2283434; active means hit-call score of the fitted dose curve at least 0.9, where 1 is the maximum; inactive means score below 0.9); conditions: actives raise or lower the signal
Method in brief: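 H295R cells pre-stimulated 48 h with 10 uM forskolin, then exposed 48 h to chemical in 0.1% DMSO. 17alpha-hydroxypregnenolone in medium quantified by MTBE extraction and HPLC-MS/MS; bidirectional fit versus DMSO, viability checked by MTT.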

[12] = CEETOX_H295R_OHPROG: CeeTox H295R High-throughput Steroidogenesis Assay for OH-Progesterone (OHPROG) (AID 2283435; active means hit-call score of the fitted dose curve at least 0.9, where 1 is the maximum; inactive means score below 0.9;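 on AC50: human adrenal H295R cells primed 48 h with 10 µM forskolin; 17alpha-hydroxyprogesterone secreted into medium measured by HPLC-MS/MS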); conditions: actives raise or lower the signal
Method in brief: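 H295R, 10 uM forskolin prestim 48 h; cmpd in 0.1% DMSO 48 h; medium MTBE-extracted, HPLC-MS/MS for OH-progesterone; 7-pt std curve; bidirectional fit vs DMSO; MTT viability, chemicals diluted until viability >/=70%.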

[13] = CEETOX_H295R_CORTIC: CeeTox H295R High-throughput Steroidogenesis Assay for Corticosterone (CORTIC) (AID 2283437; active means hit-call score of the fitted dose curve at least 0.9, where 1 is the maximum; inactive means score below 0.9;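 further: corticosterone secreted into medium quantified by mass spectrometry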;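 on AC50: human H295R adrenal cells prestimulated with forskolin before chemical exposure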); conditions: actives raise or lower the signal
Method in brief: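 H295R adrenal cells prestimulated 48 hours with 10 uM forskolin, then exposed 48 hours to chemical in 0.1% DMSO. Corticosterone in medium measured by HPLC-MS/MS after MTBE extraction; MTT viability in the same wells; bidirectional fit versus DMSO.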

[14] = CEETOX_H295R_ANDR: CeeTox H295R High-throughput Steroidogenesis Assay for Androstenedione (ANDR) (AID 2283436; active means hit-call score of the fitted dose curve at least 0.9, where 1 is the maximum; inactive means score below 0.9); conditions: actives raise or lower the signal
Method in brief: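 H295R cells, following OECD 456 with minor changes, exposed to chemicals for 48 h. Androstenedione in the medium was quantified by HPLC-MS/MS after MTBE extraction. Fitting was bidirectional versus DMSO; chemicals were diluted until MTT viability was ≥70%.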

[15] = molecular target: Agonist Androgen Response Element (ARE), AR (gene 367) (UniProt P10275); experiment: OT_AR_ARELUC_AG_1440: Odyssey Thera (OT) 24-hour CHO-K1 Luciferase Assay for Agonist Androgen Response Element (ARE) (AID 2283379)
Sequence of Agonist Androgen Response Element (ARE), AR (gene 367) (P10275 whole entry, looked up): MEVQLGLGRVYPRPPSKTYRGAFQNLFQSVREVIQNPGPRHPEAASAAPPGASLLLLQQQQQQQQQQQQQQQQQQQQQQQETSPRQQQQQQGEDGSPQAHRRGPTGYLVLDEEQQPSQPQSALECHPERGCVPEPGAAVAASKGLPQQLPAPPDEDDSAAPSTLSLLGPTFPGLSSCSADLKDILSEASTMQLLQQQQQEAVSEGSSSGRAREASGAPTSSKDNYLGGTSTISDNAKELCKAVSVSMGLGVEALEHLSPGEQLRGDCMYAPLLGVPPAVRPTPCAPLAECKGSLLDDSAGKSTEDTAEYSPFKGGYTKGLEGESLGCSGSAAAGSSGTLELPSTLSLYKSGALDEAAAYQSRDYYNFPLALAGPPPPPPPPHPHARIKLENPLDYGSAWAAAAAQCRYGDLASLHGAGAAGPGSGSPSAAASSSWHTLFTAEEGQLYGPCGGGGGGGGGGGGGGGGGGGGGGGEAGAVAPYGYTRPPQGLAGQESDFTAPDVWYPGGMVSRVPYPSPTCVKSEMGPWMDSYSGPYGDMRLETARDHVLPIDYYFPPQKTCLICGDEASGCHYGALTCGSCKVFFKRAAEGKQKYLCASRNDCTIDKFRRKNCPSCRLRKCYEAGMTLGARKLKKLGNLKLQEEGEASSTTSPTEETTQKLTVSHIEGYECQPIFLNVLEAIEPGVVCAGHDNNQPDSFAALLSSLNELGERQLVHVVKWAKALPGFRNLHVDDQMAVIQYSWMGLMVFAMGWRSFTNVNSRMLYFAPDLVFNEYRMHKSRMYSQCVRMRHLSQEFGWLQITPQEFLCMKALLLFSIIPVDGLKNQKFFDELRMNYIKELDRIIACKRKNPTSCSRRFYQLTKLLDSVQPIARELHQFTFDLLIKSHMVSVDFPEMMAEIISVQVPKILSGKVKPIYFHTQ
Method in brief: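 CHO-K1 cells carrying an ARE-driven luciferase reporter were exposed to compounds for 24 h. Luminescence was then read after adding a D-luciferin/ATP mix, and activity was scored as a gain in signal over DMSO vehicle.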

Measured: AC50

CCOC(=O)C(C)Oc1ccc(Oc2nc3ccc(Cl)cc3o2)cc1 (stereo not given)
active: [2] 35.9 µM | [4] 78.9 µM
inactive: [1] | [3] | [4] | [5] | [6] | [7]

C#CCOC(=O)[C@@H](C)Oc1ccc(Oc2ncc(Cl)cc2F)cc1
active: [10] 9.92 µM | [12] 9.84 µM
not listed: [14] | [15]
inactive: all other assays above

CCC(C)OC(=O)N1CCCCC1CCO (stereo not given)
inactive: [1] | [2] | [3] | [4] | [5] | [6] | [7]

CCCN(CCC)c1c([N+](=O)[O-])cc(C(F)(F)F)c(N)c1[N+](=O)[O-]
active: [8] 1.3 µM | [9] 0.895 µM | [2] 56.9 µM | [3] 50 µM | [4] 32.7 µM and 55.6 µM | [5] 35.9 µM and 34.9 µM
inactive: [1] | [6] | [7]

CCN(CC)C(=O)c1cccc(C)c1
inactive: [1] | [8] | [9] | [2] | [4] | [5] | [6] | [7]

COC(=O)c1ccc(I)cc1S(=O)(=O)NC(=O)Nc1nc(C)nc(OC)n1
inactive: [1] | [5] | [6] | [7]

CN(C)C(=O)Nc1ccc(Cl)c(Cl)c1
active: [12] 42.6 µM | [14] 30.8 µM
not listed: [1] | [2] | [3] | [15]
inactive: all other assays above

CCCCC(CC)CN1C(=O)C2C3C=CC(C3)C2C1=O (stereo not given)
not listed: [2] | [3] | [14] | [15]
inactive: all other assays above

OB(O)O
inactive: [8] | [9] | [2] | [5] | [6] | [7]

CSC(=O)c1cccc2nnsc12
active: [11] 55.6 µM | [12] 50 µM | [13] 23 µM
not listed: [1] | [2] | [3]
inactive: all other assays above

CCNc1nc(N)nc(Cl)n1
inactive: [1] | [4] | [5] | [11] | [12]

CCCCOC(=O)[C@@H](C)Oc1ccc(Oc2ccc(C(F)(F)F)cn2)cc1
active: [9] 46.5 µM | [2] 58.9 µM
not listed: [14] | [15]
inactive: all other assays above

CCCCC(CC)COC(=O)c1ccccc1C(=O)O (stereo not given)
inactive: [1] | [4] | [5]

CCCCOC(=O)C(C)Oc1ccc(Oc2ccc(C(F)(F)F)cn2)cc1 (stereo not given)
active: [4] 65.1 µM
inactive: [1] | [8] | [9] | [2] | [3] | [4] | [5] | [6] | [7]

CCN(Cc1c(F)cccc1Cl)c1c([N+](=O)[O-])cc(C(F)(F)F)cc1[N+](=O)[O-]
active: [8] 3.54 µM | [9] 6.39 µM | [12] 15.3 µM
inactive: [1] | [2] | [4] | [5] | [6] | [7] | [11]
